Assay [1] is described as follows: Her2 expression decrease, cell viability multiplex – SKBR3 breast tumor cells, AlphaScreen, ATP viability, primary screen (AID 461;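 active = Her2 level under about 52% in both replicate screens, with viability over 70% of control, limit read from the data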;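 as to Her2 level: lower value means less Her2 protein in the cells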;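 as to viability: percent of carrier control wells set as 100% viability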). The following applies: SKBR3 Her2 protein level, 18-24 h, measured here: SKBR3 viability, ATP luminescence, at 10 µM. In general terms: Alpha assays give light when donor and acceptor beads are brought close together.
Assay [2] deals with Receptor tyrosine-protein kinase erbB-2 (Homo sapiens) (UniProt P04626). The description is as above. The settings on record: 18-24 h, at 10 µM, stronger effect = lower value.
Assay [3] in a line: reduced viability of SK-BR-3 breast cancer cells – cell-based, 24 h, human, pilot screen (AID 572;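 active = viability at or below 10% of carrier control in both of two separate runs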;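 also: compound exposure lasted between 18 and 24 h rather than exactly 24 h; 100% = carrier-treated control wells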). The following applies: SK-BR-3 viability, CellTiter-Glo luminescence, at 10 µM, stronger effect = lower value. On the technique in general: ATP-based viability assays read luminescence as a measure of living cells.
Assay [4] can be described thus: HUVEC growth inhibition – cell-based, human, primary screen (AID 575;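 active = viability at or below 30% in both replicate assays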;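 also: 100% = median of untreated cell wells with 0.1% DMSO on each plate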). The following applies: HUVEC proliferation, CellTiter-Glo luminescence, 72 h; at 10 µM; stronger effect = lower value.
Assay [5] in a line: H69AR cell proliferation blockers – human, duplicate replicates, primary screen (AID 580;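 active = viability at or under a set limit in both replicates, limit being median viability minus 3 SD, cut at about 48% in these data, passing the limit was not always enough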;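 also: 100% = mean luminescence of untreated wells and 0% = no signal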). The following applies: H69AR lung tumor cells viability, ATP luminescence, 72 h; at 10 µM; stronger effect = lower value.
A short description of assay [6]: MRP1 drug-resistance reversers in H69AR cells – cell-based, doxorubicin co-treatment, pilot screen (AID 601;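 active = viability loss from added drug above about 55%, and viability with drug at most 40%, in both replicates, limit read from the data, passing the limit was not always enough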). The following applies: CellTiter-Glo, 72 h, at 10 µM; for differential viability (reversal): stronger effect = higher value.
Assay [7] in a line: yeast transport mutant growth inhibition pilot in 384-well plates, post-Golgi transport modulator project (AID 636; in the data active = inhibition above about 31%). The following applies: absorbance 615 nm, about 18 h, stronger effect = higher value.
Assay [8] can be described thus: growth suppression of yeast trafficking mutant, preliminary HTS, modulators of trafficking downstream of Golgi apparatus project, 1536-format plate, OD 615 nm (AID 637; in the data active = inhibition above about 30%). The following applies: yeast transport mutant growth, absorbance 615 nm, 18 h; stronger effect = higher value.
Assay [9] can be described thus: S. cerevisiae growth inhibition in permissive medium (OD615), pilot counter-assay for S. cerevisiae lifespan shortening project, permissive growth control (AID 705;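 active = growth inhibition above 25% in both replicates, a cutoff set 3 SD above the mean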). The settings on record: OD615, 24 h, at 10 µM, stronger effect = higher value.
Assay [10] in a line: S. cerevisiae growth inhibition in restrictive medium, OD615, pilot screen, restrictive growth control, yeast lifespan reduction project (AID 706;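 active = growth inhibition above a set limit, 3 SD over mean compound inhibition, in both replicates, cut at about 43% in these data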;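 also: modified DeaD lifespan yeast strain shifted to restrictive glucose medium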). The following applies: OD615, 48 h, at 10 µM, stronger effect = higher value.
A short description of assay [11]: doxorubicin toxicity protection in MRP-1 cells – H69AR cells, CellTiter-Glo, duplicate, MRP-1 activator project, pilot screen (AID 807;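 active = viability increase at or above a cutoff of the median across tested compounds plus 3 SD, cut at about 8.5% in these data, passing the limit was not always enough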;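 also: compound pretreatment 18-22 h then 72 h combined with doxorubicin; 0% = doxorubicin alone and 100% = vehicle without doxorubicin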). The settings on record: H69AR viability with doxorubicin, CellTiter-Glo luminescence; at 10 µM; stronger effect = higher value.
Assay [12] in a line: viability of PTEN-null HCT116 cells – cell-based, HCT116 clonal line, CellTiter-Glo, pilot screen (AID 824;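 active = viability at or below 27.92% in each of two runs, the all-compound median minus 4 SD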;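 also: 0% = 20 µM Hyamine control and 100% = vehicle cell control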). The settings on record: HCT116 PTEN-deleted viability, 60 h, at 10 µM, stronger effect = lower value.
Assay [13] in a line: RAM pathway blockade in budding yeast – dse1pr::URA3 reporter, 5-FOA selection, pilot screen (AID 869).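 Also: 0% = DMSO wells with no growth and 100% = 10 µM 1-NA-PP1 with full growth; RAM network block rescues cells from 5-FOA so hits raise OD615 growth.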 The settings on record: S. cerevisiae dse1pr::URA3 5-FOA growth, OD615, 2 d; at 10 µM; stronger effect = higher value; strain carries analog-sensitive mutant Cbk1 kinase.
Assay [14] is described as follows: RAM signaling pathway blockade in yeast – S. cerevisiae, Pdr1DBD-CYC8 efflux-inhibited sensitized strain, primary screen (AID 1298;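 active = RAM network inhibition above 8.4% in each of two replicates, 3 SD over the compound average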;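 also: 0% = DMSO untreated cells without growth and 100% = 10 µM 1-NA-PP1 full growth; higher means more yeast growth rescued from 5-FOA killing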). The settings on record: S. cerevisiae cbk1-as DSE1-URA3 strain, 5-FOA growth OD615, 2 d; at 50 µM; stronger effect = higher value.
The nature of assay [15]: viability of HCT116 without oncogenic beta-catenin – human colon tumor cells, pilot screen (AID 823;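 active = cell viability at or below a set limit in both duplicate runs, the limit being the all-compound median minus 4 SD, cut at about 23% in these data, passing the limit was not always enough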;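 also: 0% = wells killed by 20 µM Hyamine and 100% = untreated DMSO cell wells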). The following applies: HCT116 beta-catenin knockout viability, CellTiter-Glo, 60 h; at 10 µM; stronger effect = lower value.
The mark [16] stands for this setting: H69AR cells + 2 uM doxorubicin, measured here: viability with 2 uM doxorubicin, stronger effect = lower value.
Setting [17] is: H69AR cells, compound alone cytotoxicity.

Records with an inconclusive call do not appear. Active and inactive are the calls of the source.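 The calls were made as follows, unless noted: active = inhibition over a set limit, the all-compound mean plus 3 SD, in both replicate runs; inconclusive = over that limit in just one replicate run; inactive = at or under that limit in both runs.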

Chain of Receptor tyrosine-protein kinase erbB-2 (Homo sapiens) (P04626 whole entry, looked up): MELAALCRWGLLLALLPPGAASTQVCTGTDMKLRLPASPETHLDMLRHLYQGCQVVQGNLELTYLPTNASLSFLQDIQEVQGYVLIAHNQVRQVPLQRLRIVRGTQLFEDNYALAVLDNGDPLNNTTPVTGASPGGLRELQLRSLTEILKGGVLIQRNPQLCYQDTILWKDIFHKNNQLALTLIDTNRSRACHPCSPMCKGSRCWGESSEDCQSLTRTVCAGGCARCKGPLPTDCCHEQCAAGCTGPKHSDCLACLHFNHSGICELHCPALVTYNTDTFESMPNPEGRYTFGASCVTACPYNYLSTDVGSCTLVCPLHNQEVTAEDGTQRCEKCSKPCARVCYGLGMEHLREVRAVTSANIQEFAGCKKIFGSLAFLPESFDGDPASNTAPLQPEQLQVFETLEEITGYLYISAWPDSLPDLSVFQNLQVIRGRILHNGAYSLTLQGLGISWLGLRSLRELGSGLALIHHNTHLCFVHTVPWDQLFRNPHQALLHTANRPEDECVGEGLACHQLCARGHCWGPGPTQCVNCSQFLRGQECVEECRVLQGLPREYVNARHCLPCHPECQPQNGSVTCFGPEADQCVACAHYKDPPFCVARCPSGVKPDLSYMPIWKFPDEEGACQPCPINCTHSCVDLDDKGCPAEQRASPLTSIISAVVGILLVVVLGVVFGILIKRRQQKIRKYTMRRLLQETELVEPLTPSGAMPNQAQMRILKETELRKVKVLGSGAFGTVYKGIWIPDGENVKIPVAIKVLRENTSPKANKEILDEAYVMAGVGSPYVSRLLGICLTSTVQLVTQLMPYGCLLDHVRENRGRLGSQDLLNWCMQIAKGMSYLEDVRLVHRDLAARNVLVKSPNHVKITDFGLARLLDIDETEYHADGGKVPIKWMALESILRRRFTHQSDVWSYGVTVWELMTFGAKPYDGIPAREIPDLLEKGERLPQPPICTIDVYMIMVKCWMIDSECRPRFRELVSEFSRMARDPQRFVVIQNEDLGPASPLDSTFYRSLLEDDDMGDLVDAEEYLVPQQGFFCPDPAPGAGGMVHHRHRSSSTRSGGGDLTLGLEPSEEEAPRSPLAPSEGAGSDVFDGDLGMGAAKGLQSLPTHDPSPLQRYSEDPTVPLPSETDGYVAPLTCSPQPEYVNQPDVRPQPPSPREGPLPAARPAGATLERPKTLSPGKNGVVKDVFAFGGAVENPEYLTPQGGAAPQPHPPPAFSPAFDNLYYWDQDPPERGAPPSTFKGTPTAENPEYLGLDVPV

Broadly, the viability is a read-out of living cells in per cent, often relative to untreated cells. For orientation: inhibition means the change of the read-out against control, counted positive when it falls. Turning to `CC1(C)CC(=O)CC(C2(O)C(=O)N(Cc3ccccc3)c3ccccc32)O1` (stereo not drawn), the viability is 99.5% in assay [1]; 99.5% (inactive) in [3]; 78.3% (inactive) in assay [4]; 44% (active) in assay [5]; 56.7% in assay [6] (setting [16]); 44% in [6] (setting [17]). The viability in assay [12] was 44.2% (inactive). Besides, the Her2 level in assay [2] is 82.5% (inactive). In assay [6] (H69AR cells + 2 uM doxorubicin), the differential viability (reversal) was -12.7% (inactive). The inhibition was 1.2% (inactive) in assay [7], -4.75% (inactive) in assay [8] and 1.98% (inactive) in assay [13]. In addition, the growth inhibition in [9] was -7.38% (inactive); in assay [10] it was 4.87% (inactive). In addition, the viability increase in assay [11] is -5.63% (inactive). In addition, the RAM network inhibition in assay [14] was 1.36% (inactive).
With `O=C(c1cnccn1)N(c1ccccc1)C1(C(=O)NC2CCCC2)CCCCC1`, the viability in assay [1] was 118%; in assay [3] it was 118% (inactive); in assay [4] it was 96% (inactive); in assay [5] it was 99.1% (inactive); in [6] (setting [16]) it was 102%; in [6] (setting [17]) it was 99.1%. Further, the viability in assay [12] is 96% (inactive). The Her2 level in assay [2] was 106% (inactive). The differential viability (reversal) in assay [6] (H69AR cells + 2 uM doxorubicin) was -2.94% (inactive). Besides, the inhibition is -8.77% (inactive) in [7], -1.75% (inactive) in assay [8] and 1.56% (inactive) in [13]. Further, the growth inhibition was -9.55% (inactive) in assay [9] and -12.1% (inactive) in assay [10]. In addition, the viability increase in [11] is -1.49% (inactive). Moreover, the RAM network inhibition in assay [14] was 3.39% (inactive).
In the case of `O=C1NC(=O)C(CC(=O)N(Cc2ccco2)C2(C(=O)NC3CCCC3)CCCCC2)N1` (stereo not drawn), the viability was 99.5% in assay [1]; 99.5% (inactive) in [3]; 106% (inactive) in [4]; 92.6% (inactive) in assay [5]; 94.1% in [6] (setting [16]); 92.6% in assay [6] (setting [17]). Further, the viability in [12] is 89% (inactive). Further, in [2], the Her2 level is 116% (inactive). In addition, the differential viability (reversal) in [6] (H69AR cells + 2 uM doxorubicin) is -1.5% (inactive). The inhibition is -7.95% (inactive) in assay [7], -6.51% (inactive) in [8] and 0.975% (inactive) in [13]. The growth inhibition in [9] is -7.63% (inactive); in assay [10] it was -4.51% (inactive). For the same compound, the viability increase in [11] was -3.06% (inactive). The RAM network inhibition in assay [14] is -0.51% (inactive).
With `Cc1c(C(=O)Nc2nnc(C(F)(F)F)s2)oc2ccccc12`, the viability was 91.5% in assay [1]; 91.5% (inactive) in assay [3]; 51% (inactive) in assay [4]; 84.8% (inactive) in assay [5]; 93.1% in [6] (setting [16]); 84.8% in assay [6] (setting [17]). The viability in assay [12] is 65.5% (inactive). Besides, the Her2 level in assay [2] is 81.5% (inactive). Further, the differential viability (reversal) in [6] (H69AR cells + 2 uM doxorubicin) is -8.24% (inactive). For the same compound, the inhibition was -6% (inactive) in assay [7], -3.33% (inactive) in assay [8] and 2.56% (inactive) in [13]. In addition, the values for the growth inhibition in assay [9] and in [10] were -4.23% (inactive) and 13.6% (inactive), respectively. The RAM network inhibition in [14] was 4.2% (inactive).
As to `COCCn1c(SCC(=O)N2CCc3ccccc32)nc2c(c1=O)SC(C)C2` (stereo not drawn), the viability in assay [1] was 77%; in assay [3], 77% (inactive); in assay [4], 67.8% (inactive); in [5], 78.8% (inactive); in assay [15], 94.1% (inactive); in assay [12], 94.3% (inactive). The Her2 level in assay [2] is 104% (inactive). The values for the inhibition in [7], in assay [8] and in assay [13] were -3.87% (inactive), -2% (inactive) and 0.465% (inactive), respectively. For the same compound, the figures for the growth inhibition in [9] and in assay [10] were 6.33% (inactive) and 13.2% (inactive), respectively. The viability increase in assay [11] was -2.72% (inactive). Besides, the RAM network inhibition in [14] was 6.03% (inactive).
Turning to `Cc1noc(/C=C/N(C)C)c1S(=O)(=O)N1CCCC(C(=O)NC2CCCCC2)C1` (stereo not drawn), the viability was 99% in assay [1]; 99% (inactive) in assay [3]; 75.7% (inactive) in assay [4]; 88.6% (inactive) in [5]; 105% in assay [6] (setting [16]); 88.6% in assay [6] (setting [17]). Besides, the viability in [15] was 93% (inactive); in assay [12] it was 88.4% (inactive). The Her2 level in assay [2] was 99.5% (inactive). In addition, in assay [6] (H69AR cells + 2 uM doxorubicin), the differential viability (reversal) was -16.5% (inactive). For the same compound, the inhibition in assay [7] is -3.07% (inactive); in assay [8], -3.5% (inactive); in assay [13], 0.78% (inactive). Further, the growth inhibition in [9] is 2.12% (inactive); in assay [10], -9.03% (inactive). For the same compound, in [14], the RAM network inhibition was 5.71% (inactive).
With `O=C(CCS(=O)(=O)c1cccc2nsnc12)NCc1ccccc1`, the viability in [1] is 93.5%; in assay [3], 93.5% (inactive); in assay [4], 91.2% (inactive); in [5], 106% (inactive); in assay [6] (setting [16]) it was 88.9%; in [6] (setting [17]) it was 106%. The viability in [12] was 105% (inactive). Also, in assay [2], the Her2 level is 116% (inactive). In assay [6] (H69AR cells + 2 uM doxorubicin), the differential viability (reversal) was 17.4% (inactive). The inhibition in [7] is -3.01% (inactive); in assay [8] it was -4.6% (inactive); in [13], 1.31% (inactive). Besides, the growth inhibition is -12.7% (inactive) in [9] and -4.2% (inactive) in assay [10]. The viability increase in [11] is -2.9% (inactive). For the same compound, in assay [14], the RAM network inhibition was 1.65% (inactive).
`CCOc1ccccc1C1CC(c2ccc(Br)cc2)Nc2nc(N)nn21` (stereo not drawn): the viability in [1] was 91.5%; in assay [3] it was 91.5% (inactive); in [4], 63.3% (inactive); in assay [5], 25.7% (active); in assay [6] (setting [16]) it was 71.6%; in [6] (setting [17]), 25.7%. For the same compound, the viability was 69.3% (inactive) in assay [15] and 73.2% (inactive) in assay [12]. The Her2 level in [2] is 102% (inactive). Besides, the differential viability (reversal) in assay [6] (H69AR cells + 2 uM doxorubicin) is -45.9% (inactive). In addition, the inhibition in assay [7] is -2.13% (inactive); in assay [8] it was 0.16% (inactive); in assay [13] it was 2.62% (inactive). For the same compound, the growth inhibition in assay [9] was 9.24% (inactive). Besides, the viability increase in assay [11] was -2.25% (inactive). The RAM network inhibition in assay [14] was 4.4% (inactive).
In the case of `CC(C)CC1NC2(C(=O)N(C)c3ccccc32)C2C(=O)N(C(C)C)C(=O)C12` (stereo not drawn), the viability was 86.5% in assay [1]; 86.5% (inactive) in assay [3]; 83.3% (inactive) in [4]; 99.1% (inactive) in [5]; 103% (inactive) in assay [15]; 103% (inactive) in [12]. In assay [2], the Her2 level is 110% (inactive). Besides, the inhibition in assay [7] is -1.73% (inactive); in assay [8], -0.33% (inactive); in assay [13], 1.11% (inactive). The growth inhibition was 4.83% (inactive) in assay [9] and 6.6% (inactive) in assay [10]. Also, the viability increase in assay [11] was -1.13% (inactive). Further, in assay [14], the RAM network inhibition was 2.88% (inactive).
Turning to `CCN1CCN(c2ncnc3c2cnn3-c2ccc(C)cc2C)CC1`, the viability was 85.5% in assay [1]; 85.5% (inactive) in [3]; 99.8% (inactive) in assay [4]; 73.7% (inactive) in assay [5]; 85.1% (inactive) in assay [15]; 81.6% (inactive) in [12]. Besides, the Her2 level in assay [2] is 96% (inactive). Further, the inhibition in [7] was -6.4% (inactive); in assay [8] it was 7.7% (inactive); in assay [13], 0.395% (inactive). The growth inhibition in [9] was -5.99% (inactive); in assay [10], -11% (inactive). In addition, the viability increase in [11] was -6.88% (inactive). Moreover, the RAM network inhibition in [14] is 0.63% (inactive).

The values above are taken from PubChem BioAssay.
